Experimental data taken from PubChem BioAssay AID1159580 (chemical genetic matrix, 2015).
Out of some 5,500 compounds screened, about 2,000 (36%) were called active. Roughly 18% stayed inconclusive and do not appear here. Cut-off read from the data, not from the text of the source: active = normalized growth mostly below about 0.91 (no sharp cut-off); inconclusive = no clear call, values can overlap the other calls; inactive = mostly above about 0.92. The list shows a part of the results.

Assay: chemical genetic growth profiling, strain panel (AID 1159580);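 note: tested at 20 µM; growth read once vehicle control cultures reached saturation at 30 °C; 1 = growth at the plate median or of vehicle wells; lower values mean less growth of the strain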
Details: growth OD

Measured: normalized growth

OCC(O)C(O)C(O)C(O)C(O)CO (configuration not stated)
inactive: S. cerevisiae deletion strains, locus YKL009W, strain mrt4, stronger effect = lower value 1.05 | S. cerevisiae deletion strains, locus YKL068W, stronger effect = lower value 0.98 | S. cerevisiae deletion strains, locus YKL085W, strain MDH1 (second series), stronger effect = lower value 1 | S. cerevisiae deletion strains, locus YKL085W, strain MDH1, stronger effect = lower value 1 | S. cerevisiae deletion strains, locus YKL160W, strain elf1, stronger effect = lower value 1.01 | S. cerevisiae deletion strains, locus YKL190W, strain CNB1, stronger effect = lower value 1.02 | S. cerevisiae deletion strains, locus YKR001C, strain vps1, stronger effect = lower value 1.01 | S. cerevisiae deletion strains, locus YKR026C, strain gcn3, stronger effect = lower value 1.01 | S. cerevisiae deletion strains, locus YKR091W, strain srl3, stronger effect = lower value 0.997 | S. cerevisiae deletion strains, locus YLL001W, strain dnm1, stronger effect = lower value 0.995 | S. cerevisiae deletion strains, locus YLL026W, stronger effect = lower value 0.999 | S. cerevisiae deletion strains, locus YLL041C, strain sdh2, stronger effect = lower value 0.998 | S. cerevisiae deletion strains, locus YLR027C, strain aat2, stronger effect = lower value 0.997 | S. cerevisiae deletion strains, locus YLR039C, strain RIC1, stronger effect = lower value 1.14 | S. cerevisiae deletion strains, locus YLR058C, strain SHM2, stronger effect = lower value 1 | S. cerevisiae deletion strains, locus YLR102C, strain apc9, stronger effect = lower value 0.987 | S. cerevisiae deletion strains, locus YLR113W, strain HOG1, stronger effect = lower value 0.965 | S. cerevisiae deletion strains, locus YLR221C, strain rsa3, stronger effect = lower value 1.01 | S. cerevisiae deletion strains, locus YLR258W, strain gsy2, stronger effect = lower value 1 | S. cerevisiae deletion strains, locus YLR262C, strain YPT6 (second series), stronger effect = lower value 1 | S. cerevisiae deletion strains, locus YLR268W, strain sec22, stronger effect = lower value 0.998 | S. cerevisiae deletion strains, locus YLR320W, strain mms22, stronger effect = lower value 0.985 | S. cerevisiae deletion strains, locus YLR330W, strain CHS5, stronger effect = lower value 0.992 | S. cerevisiae deletion strains, locus YLR342W, strain FKS1 (second series), stronger effect = lower value 0.998 | S. cerevisiae deletion strains, locus YLR342W, strain FKS1, stronger effect = lower value 0.993 | S. cerevisiae deletion strains, locus YLR357W, strain rsc2, stronger effect = lower value 0.974 | S. cerevisiae deletion strains, locus YLR370C, strain arc18, stronger effect = lower value 0.999 | S. cerevisiae deletion strains, locus YLR371W, strain rom2, stronger effect = lower value 1.03 | S. cerevisiae deletion strains, locus YLR384C, strain iki3, stronger effect = lower value 0.995 | S. cerevisiae deletion strains, locus YLR418C, strain cdc73, stronger effect = lower value 1 | S. cerevisiae deletion strains, locus YML016C, strain PPZ1, stronger effect = lower value 0.988 | S. cerevisiae deletion strains, locus YML032C, strain rad52, stronger effect = lower value 0.987 | S. cerevisiae deletion strains, locus YML120C, strain ndi1, stronger effect = lower value 0.988 | S. cerevisiae deletion strains, locus YML124C, strain tub3, stronger effect = lower value 0.988 | S. cerevisiae deletion strains, locus YMR058W, strain fet3, stronger effect = lower value 0.997 | S. cerevisiae deletion strains, locus YMR078C, strain ctf18, stronger effect = lower value 0.989 | S. cerevisiae deletion strains, locus YMR125W, strain sto1, stronger effect = lower value 0.973 | S. cerevisiae deletion strains, locus YMR129W, stronger effect = lower value 0.99 | S. cerevisiae deletion strains, locus YMR205C, strain PFK2, stronger effect = lower value 1 | S. cerevisiae deletion strains, locus YMR223W, strain ubp8, stronger effect = lower value 1.01 | S. cerevisiae deletion strains, locus YMR231W, strain pep5, stronger effect = lower value 0.998 | S. cerevisiae deletion strains, locus YMR307W, strain GAS1, stronger effect = lower value 1.12 | S. cerevisiae deletion strains, locus YNL067W, strain RPL9B, stronger effect = lower value 1.02 | S. cerevisiae deletion strains, locus YNL071W, strain lat1, stronger effect = lower value 1 | S. cerevisiae deletion strains, locus YNL153C, strain GIM3, stronger effect = lower value 1.03 | S. cerevisiae deletion strains, locus YNL183C, strain NPR1, stronger effect = lower value 0.932 | S. cerevisiae deletion strains, locus YNL209W, strain ssb2, stronger effect = lower value 1 | S. cerevisiae deletion strains, locus YNL233W, strain BNI4, stronger effect = lower value 1.06 | S. cerevisiae deletion strains, locus YNL248C, strain rpa49, stronger effect = lower value 0.99 | S. cerevisiae deletion strains, locus YNL250W, strain rad50, stronger effect = lower value 0.987 | S. cerevisiae deletion strains, locus YNL271C, strain bni1, stronger effect = lower value 1.01 | S. cerevisiae deletion strains, locus YNL298W, strain CLA4, stronger effect = lower value 0.99 | S. cerevisiae deletion strains, locus YNL307C, strain MCK1, stronger effect = lower value 0.992 | S. cerevisiae deletion strains, locus YNL322C, strain KRE1 (second series), stronger effect = lower value 0.999 | S. cerevisiae deletion strains, locus YNR049C, strain mso1, stronger effect = lower value 0.987 | S. cerevisiae deletion strains, locus YNR052C, strain pop2, stronger effect = lower value 1.03 | S. cerevisiae deletion strains, locus YOL006C, strain TOP1, stronger effect = lower value 1.14 | S. cerevisiae deletion strains, locus YOL012C, strain htz1 0.757 | S. cerevisiae deletion strains, locus YOL147C, strain pex11, stronger effect = lower value 0.998 | S. cerevisiae deletion strains, locus YOR001W, strain rrp6, stronger effect = lower value 1 | S. cerevisiae deletion strains, locus YOR061W, strain CKA2, stronger effect = lower value 0.984 | S. cerevisiae deletion strains, locus YOR069W, strain VPS5, stronger effect = lower value 1 | S. cerevisiae deletion strains, locus YOR070C, strain gyp1, stronger effect = lower value 0.995 | S. cerevisiae deletion strains, locus YOR080W, strain dia2, stronger effect = lower value 0.985 | S. cerevisiae deletion strains, locus YOR083W, strain WHI5, stronger effect = lower value 0.996 | S. cerevisiae deletion strains, locus YOR106W, strain vam3, stronger effect = lower value 1.01 | S. cerevisiae deletion strains, locus YOR136W, strain idh2, stronger effect = lower value 1.01 | S. cerevisiae deletion strains, locus YOR144C, strain elg1, stronger effect = lower value 0.991 | S. cerevisiae deletion strains, locus YOR184W, strain ser1, stronger effect = lower value 0.982 | S. cerevisiae deletion strains, locus YOR231W, strain MKK1, stronger effect = lower value 0.961 | S. cerevisiae deletion strains, locus YOR265W, strain rbl2, stronger effect = lower value 0.989 | S. cerevisiae deletion strains, locus YOR270C, strain vph1, stronger effect = lower value 0.994 | S. cerevisiae deletion strains, locus YOR290C, strain snf2, stronger effect = lower value 0.989 | S. cerevisiae deletion strains, locus YOR316C, strain cot1, stronger effect = lower value 0.984 | S. cerevisiae deletion strains, locus YPL051W, strain arl3, stronger effect = lower value 1 | S. cerevisiae deletion strains, locus YPL055C, strain LGE1, stronger effect = lower value 0.97 | S. cerevisiae deletion strains, locus YPL078C, strain atp4, stronger effect = lower value 0.992 | S. cerevisiae deletion strains, locus YPL106C, strain sse1, stronger effect = lower value 0.989 | S. cerevisiae deletion strains, locus YPL240C, strain hsp82, stronger effect = lower value 0.989 | S. cerevisiae deletion strains, locus YPL241C, strain CIN2, stronger effect = lower value 0.998 | S. cerevisiae deletion strains, locus YPL256C, strain CLN2, stronger effect = lower value 0.968 | S. cerevisiae deletion strains, locus YPR119W, strain clb2, stronger effect = lower value 0.997 | S. cerevisiae deletion strains, locus YPR141C, strain kar3, stronger effect = lower value 0.976 | S. cerevisiae deletion strains, locus YPR163C, strain tif3, stronger effect = lower value 1.01 | S. cerevisiae deletion strains, locus YPR167C, strain met16, stronger effect = lower value 0.993 | S. cerevisiae deletion strains, strain wtn01, stronger effect = lower value 0.997 | S. cerevisiae strains, strain wild type, stronger effect = lower value 1.03
